HP1b binding inh: HTS for Inhibitors of HP1-beta Chromodomain Interactions with Methylated Histone Tails; Potency, µM (titrated, usually from 114 µM), for inactives: top-dose activity change, negative = inhibition, most hits filed as inhibitors; AlphaScreen HP1-beta / biotin-H3K9me3 peptide binding; AID 540317, 2011; Chromobox protein homolog 1 (Homo sapiens), P83916; hit rate 0.56% among 390,000; note: nearly all actives have a fitted effect of over 70% in size
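HP1-beta protein (50 nM final) preincubated 30 min at room temperature with biotinylated H3(1-18)K9me3 peptide (50 nM) in PBS pH 7.4, 0.01% Tween-20, then compound added for 30 min. AlphaScreen streptavidin donor/nickel chelate acceptor beads (10 ug/mL final), 30 min dark, luminescence read.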
Sfp inh: qHTS Assay for Inhibitors of Bacillus subtilis Sfp phosphopantetheinyl transferase (PPTase); 4'-phosphopantetheinyl transferase ffp (Bacillus subtilis), Q9F4F7; Biochemical Sfp PPTase activity, qHTS; Potency, µM, for the others: largest response in the series, negative = inhibition, hits mostly inhibitors; hit rate 3.5% among 310,000; AID 1490, 2009;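 note: the enzyme is Sfp with the accession as filed and its product quenches rhodamine fluorescence; 0% = enzyme reaction without inhibitor and -100% = no enzyme wells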
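Step 1, compound plus 15 nM Sfp-PPTase, 15 min, room temperature. Step 2, add rhodamine-CoA (5 uM) and BHQ-2-YbbR (12.5 uM). Step 3, read 525/598 nm fluorescence at 0 and 30 min.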
BAZ2B inh: qHTS Assay for Inhibitors of BAZ2B; AlphaScreen BAZ2B-H3K14Ac peptide displacement; Potency, µM (series often up to 114 µM), for the others: at the top dose activity change, negative = inhibition, most hits filed as inhibitors; Bromodomain adjacent to zinc finger domain protein 2B (Homo sapiens), Q9UIF8; hit rate 4.4% among 360,000; note: % is set by controls: 0 for no effect and ±100 for the full control effect; nearly all actives have a fitted effect of over 60% in size
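In this displacement format the biotinylated H3(5-23) peptide acetylated at Lys14 serves as ligand at 50 nM, with BAZ2B at 50 nM in PBS pH 7.4 containing 0.01% Tween-20. Donor and acceptor beads are 10 ug/mL final.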
PLK1 PBD block: qHTS for Inhibitors of PLK1-PDB (polo-like kinase 1 - polo-box domain): Primary Screen. Serine/threonine-protein kinase PLK1 (Homo sapiens), P53350. Plk1 PBD binding of FITC phosphopeptide, fluorescence polarization. Potency, µM, for inactives: max response, negative = inhibition, most hits filed as inhibitors. hit rate 2.8% among 360,000. AID 720504, 2013; note: series mostly up to about 57 µM; % is set by controls: 0 for no effect and ±100 for the full control effect; nearly all actives have a fitted effect of over 65% in size
G9a block: qHTS Assay for Inhibitors of Histone Lysine Methyltransferase G9a; Histone-lysine N-methyltransferase EHMT2 (Homo sapiens), Q96KQ7; G9a H3K9 monomethylation, AlphaScreen, 2 h; Potency, µM (top dose mostly 102 µM), inactives show at the top dose activity, negative = inhibition, most hits filed as inhibitors; hit rate 8.8% among 350,000; note: % is set by controls: 0 for no effect and ±100 for the full control effect; nearly all actives have a fitted effect of over 75% in size
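G9a (20 nM) preincubated 15 min RT with compounds, then 500 nM biotinylated H3K9 peptide and 20 uM SAM added; 2 h RT reaction. Monomethyl-H3K9 product detected by AlphaScreen with anti-H3K9me1 antibody, streptavidin donor and anti-rabbit IgG acceptor beads.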
JMJD2A Tudor: qHTS Assay for Inhibitors of JMJD2A-Tudor Domain; Potency, µM (titrated, usually from 114 µM), inactives show at the highest dose activity change, negative = inhibition, usual class: inhibitors; AID 504339, 2011; AlphaScreen JMJD2A-Tudor / H3K4me3 peptide binding; hit rate 4.4% among 390,000; Lysine-specific demethylase 4A (Homo sapiens), O75164; note: % is set by controls: 0 for no effect and ±100 for the full control effect; nearly all actives have a fitted effect of over 50% in size
Target sequence (O75164 whole entry, looked up, the tested form may be a part): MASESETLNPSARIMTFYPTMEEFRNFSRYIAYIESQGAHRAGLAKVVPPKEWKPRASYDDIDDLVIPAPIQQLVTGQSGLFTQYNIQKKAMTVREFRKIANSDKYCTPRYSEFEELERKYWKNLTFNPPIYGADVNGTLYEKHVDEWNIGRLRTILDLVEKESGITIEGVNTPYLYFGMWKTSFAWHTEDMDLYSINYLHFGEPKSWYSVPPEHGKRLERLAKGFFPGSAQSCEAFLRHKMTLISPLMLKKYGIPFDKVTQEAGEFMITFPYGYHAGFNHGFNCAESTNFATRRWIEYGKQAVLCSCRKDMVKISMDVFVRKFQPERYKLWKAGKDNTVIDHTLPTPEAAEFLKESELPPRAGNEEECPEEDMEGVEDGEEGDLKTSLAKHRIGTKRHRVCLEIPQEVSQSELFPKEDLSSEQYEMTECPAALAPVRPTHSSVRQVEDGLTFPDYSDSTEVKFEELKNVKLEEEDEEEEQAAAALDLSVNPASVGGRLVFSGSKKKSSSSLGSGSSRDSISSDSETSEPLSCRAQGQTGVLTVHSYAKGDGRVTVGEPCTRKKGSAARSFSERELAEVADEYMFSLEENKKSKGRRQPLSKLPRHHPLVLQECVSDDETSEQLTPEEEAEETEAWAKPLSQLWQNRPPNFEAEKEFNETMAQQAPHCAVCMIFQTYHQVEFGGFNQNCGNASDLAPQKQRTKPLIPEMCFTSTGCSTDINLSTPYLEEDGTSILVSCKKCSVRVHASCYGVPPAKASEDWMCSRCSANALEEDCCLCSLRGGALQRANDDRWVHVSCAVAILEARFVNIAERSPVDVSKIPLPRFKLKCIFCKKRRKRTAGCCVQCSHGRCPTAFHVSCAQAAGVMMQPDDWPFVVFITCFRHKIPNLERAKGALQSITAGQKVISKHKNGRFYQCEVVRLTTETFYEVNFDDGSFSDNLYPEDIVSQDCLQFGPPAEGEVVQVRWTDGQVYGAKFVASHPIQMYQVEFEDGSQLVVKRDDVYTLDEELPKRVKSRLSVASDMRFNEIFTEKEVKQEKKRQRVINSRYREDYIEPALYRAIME
The depositor's hits bear a star; ! = a repeat was not active; [ ] = another dose, or the depositor's remark. Compounds with a hit are over-represented: about 12% of the library has one in this group of screens. Calls come from the whole dose curve; as a rule, active = well fitted curve in the direction sought with a large enough effect; inconclusive = small, poorly fitted or top-dose-only effect, or another doubt; inactive = no such curve, though single readings can be large; an effect the other way counts as inactive or inconclusive. Potency is the fitted concentration of half-maximal effect.

How did COc1ccc2c(c1)C(=O)[C@H](OC(=O)NCCOc1ccccc1)[C@@H](c1ccc(OC)c(Br)c1)O2 do in these assays?
Sfp inh: -27%

How did COCc1cc(C)nc(N/N=C/c2ccc(-c3ccc(C(=O)O)c(Cl)c3)o2)c1C#N do in these assays?
Sfp inh: -6%; BAZ2B inh: 79µM*; G9a block: 11µM*

Results for CCCCCCn1c(SCC(=O)OC)nc2c1c(=O)[nH]c(=O)n2C ?
HP1b binding inh: inconclusive; Sfp inh: 16µM*; BAZ2B inh: -1%; PLK1 PBD block: 5.3µM*; G9a block: 1.6µM*; JMJD2A Tudor: inconclusive

How did CS(=O)(=O)N1CCN(c2ccc(NC(=S)NC(=O)c3ccc4c(c3)OCO4)cc2)CC1 do in these assays?
HP1b binding inh: 28%; Sfp inh: 14%; BAZ2B inh: -1%; PLK1 PBD block: 4%; G9a block: inconclusive; JMJD2A Tudor: -22%

How did CCCC(=O)NC(=S)Nc1ccccc1C(=O)OC do in these assays?
HP1b binding inh: -8%; Sfp inh: inconclusive; BAZ2B inh: 9%[57.1 µM]; PLK1 PBD block: 30µM*; G9a block: 40µM*; JMJD2A Tudor: -16%[11.4 µM]

What do the screens show for `CCCCNc1c(-c2cccc(-c3cc(C(C)=O)cs3)c2)nc2ccc(C)cn12`?
HP1b binding inh: -26%; BAZ2B inh: 35µM*; PLK1 PBD block: -7%; G9a block: -16%[2.33 µM]; JMJD2A Tudor: 25µM*

Results for COC(=O)c1ccc(NC(=O)CN(C)S(=O)(=O)c2ccc(Br)s2)cc1 ?
HP1b binding inh: 21%; BAZ2B inh: 4%; G9a block: -4%[59 µM]; JMJD2A Tudor: -12%

Results for Cc1ccccc1Nc1cc2ccccc2c(=O)[nH]1 ?
HP1b binding inh: -9%; Sfp inh: -16%; BAZ2B inh: -35%; PLK1 PBD block: inconclusive; G9a block: inconclusive; JMJD2A Tudor: 45µM*!

How did Oc1ccc(/C=N/Nc2ccnc3cc(Cl)ccc23)c(O)c1O do in these assays?
HP1b binding inh: -37%[57 µM]; Sfp inh: 45µM*; BAZ2B inh: 45µM*; PLK1 PBD block: 2.1µM*; G9a block: 22µM*; JMJD2A Tudor: inconclusive

What do the screens show for `N#C/C(=C\c1ccc(O)c(O)c1)S(=O)(=O)c1ccccc1`?
HP1b binding inh: inconclusive; Sfp inh: 11%; BAZ2B inh: 10µM*; PLK1 PBD block: -22%; G9a block: 3.2µM*; JMJD2A Tudor: inconclusive

What do the screens show for `Cc1ccc(Cn2c(C3CCCN3c3nc(-c4ccc(F)cc4)cs3)nc3cc(Cl)c(Cl)cc32)cc1` (stereo unspecified)?
HP1b binding inh: -5%; PLK1 PBD block: -4%; JMJD2A Tudor: -28%

How did COc1ccccc1NC(=O)O/N=C(\N)c1ccccc1 do in these assays?
HP1b binding inh: -6%; Sfp inh: inconclusive; BAZ2B inh: 3%; PLK1 PBD block: 11µM*; G9a block: inconclusive; JMJD2A Tudor: -18%[11.4 µM]

What do the screens show for `COc1ccccc1/C=C1/C(=O)N(c2ccc([N+](=O)[O-])cc2)N=C1C`?
HP1b binding inh: -2%; Sfp inh: 18%; BAZ2B inh: -36%; PLK1 PBD block: 1.9µM*; G9a block: inconclusive; JMJD2A Tudor: inconclusive

Results for Cc1nnc(NC(=O)C2CC(=O)N(c3ccccc3)C2)s1 (stereo unspecified) ?
HP1b binding inh: 23%; Sfp inh: 6%; BAZ2B inh: -2%; PLK1 PBD block: -13%; G9a block: -8%[59 µM]; JMJD2A Tudor: -1%

What do the screens show for `COc1cccc(N2CCN(S(=O)(=O)c3ccc4c(c3)NC(=O)C(C)C(=O)N4)CC2)c1` (stereo unspecified)?
HP1b binding inh: 13%; Sfp inh: 8%; BAZ2B inh: 11%; PLK1 PBD block: -9%; G9a block: inconclusive; JMJD2A Tudor: -16%

How did Cc1cc(OCC(=O)N2CCOCC2)ccc1NC(=O)c1ccccc1C do in these assays?
HP1b binding inh: 24%; Sfp inh: 16%; BAZ2B inh: 6%; PLK1 PBD block: -3%; G9a block: 38%; JMJD2A Tudor: 1%

What do the screens show for `CCc1ccccc1NC(=O)Cn1nnc(C(=O)OC)c1C(=O)OC`?
HP1b binding inh: 13%; BAZ2B inh: -1%; G9a block: 2%[59 µM]; JMJD2A Tudor: -36%

Results for O=C(Nc1nc(=O)n(C(=O)c2cccc(C(F)(F)F)c2)s1)c1ccccc1 ?
HP1b binding inh: 77%; Sfp inh: 5%; BAZ2B inh: inconclusive; PLK1 PBD block: 17µM*; G9a block: inconclusive; JMJD2A Tudor: -17%

What do the screens show for `O=C(O)COc1ccc(Br)cc1/C=N/O`?
HP1b binding inh: 24%; Sfp inh: 4%; BAZ2B inh: inconclusive; PLK1 PBD block: -5%; G9a block: 56µM*; JMJD2A Tudor: -32%

What do the screens show for `Nc1ccccc1C(=O)NCc1ccccc1`?
HP1b binding inh: -4%; Sfp inh: 7%; BAZ2B inh: 3%; PLK1 PBD block: 3.8µM*; G9a block: -2%; JMJD2A Tudor: 35µM*

How did Cc1c(C(=O)O/N=C(\N)c2ccccn2)cccc1[N+](=O)[O-] do in these assays?
HP1b binding inh: 1%; Sfp inh: 7%; BAZ2B inh: -27%; PLK1 PBD block: 0%; G9a block: 32µM*; JMJD2A Tudor: 11µM*

How did CCOC(=O)C1CCN(Cc2cn3c(-c4ccc(OC)cc4)nnc3s2)CC1 do in these assays?
HP1b binding inh: 3%[57 µM]; BAZ2B inh: inconclusive; G9a block: 13µM*; JMJD2A Tudor: -24%
